Out of some 2,400 compounds screened, about 750 (31%) were called active. Not all results are given here. Unmarked numbers belong to inactive results.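 How the source made its calls: active means mean activation across replicates above the hit cutoff set in the earlier primary screen (cut at about 8% in these data); inactive means the rest.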
molecular target: Melanocortin receptor 4 (Homo sapiens) (UniProt P32245); experiment: MC4R beta-arrestin agonists, retest, confirmation, cell-based, luminescence, U2OS (AID 602192); conditions: U2OS MC4R beta-arrestin recruitment, at 8.9 µM, stronger effect = higher value, scaled DMSO 0%, Melanotan II 100%
Sequence (P32245 whole entry, looked up): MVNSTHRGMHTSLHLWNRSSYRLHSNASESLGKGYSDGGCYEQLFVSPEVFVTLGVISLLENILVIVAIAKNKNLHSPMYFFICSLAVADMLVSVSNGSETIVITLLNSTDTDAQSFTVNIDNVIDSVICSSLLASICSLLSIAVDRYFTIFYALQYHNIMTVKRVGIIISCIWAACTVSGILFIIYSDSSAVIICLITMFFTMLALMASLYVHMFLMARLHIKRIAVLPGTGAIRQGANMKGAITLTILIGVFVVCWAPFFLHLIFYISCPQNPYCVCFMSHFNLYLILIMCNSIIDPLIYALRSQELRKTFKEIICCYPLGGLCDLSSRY

Structure (SMILES) | activation
COc1cc(NC(=O)c2cncc(-c3ccc(C#N)cc3)c2)cc(C(=O)Nc2cccc(C(F)(F)F)c2)c1 | 2.95%
O=C(Cn1cnc2c(nnn2-c2ccccc2)c1=O)N1CCC(Cc2ccccc2)CC1 | 5%
O=C(Nc1ccc2oc(-c3ccc4ccccc4c3)nc2c1)c1cccs1 | 3.96%
C=CCn1c(SCC(=O)c2ccc(Br)cc2)nnc1C(C)NC(=O)Cc1ccc(OC)cc1 (configuration not stated) | 3.84%
Cc1ccc(-n2cc3ccc([N+](=O)[O-])cc3n2)cc1 | 5.74%
O=C(c1cc(-c2cccc(O)c2)on1)N1CCc2ccccc2C1 | -1.12%
CN(C)C(=O)c1cccc(-c2cnc3c(NC=O)cc(-c4ccc(F)cc4)cn23)c1 | 9.94% (active)
CC(C)Oc1c(Br)cc(Br)cc1/C=N/NC(N)=S | 13.3% (active)
CCOC(=O)c1[nH]c2c(c1-c1ccccc1)C(=O)CC(c1ccc(Cl)cc1)C2 (configuration not stated) | 2.82%
Cc1ccc(Sc2ccc(NC(=O)c3ccc(F)cc3)cc2C#N)cc1 | 2.18%
COc1ccc(Cn2c(C)c(C)c(C#N)c2NC(=O)Nc2ccc(F)cc2)cc1 | 2.83%
N#CCC(=O)N/N=C/c1cn(Cc2ccc3ccccc3c2)c2ccccc12 | 2.4%
CCN(CC)c1ccc(C(=O)N/N=C/c2ccc(N3CCOCC3)cc2)cc1 | 3.23%
CCOC(=O)c1nn(-c2ccccc2F)c2nc(Nc3ccccc3)cc(=O)n12 | 2.15%
CSc1nc2sc3c(c2c(=O)[nH]1)CCc1ccccc1-3 | 9.67% (active)
Cc1ccccc1NC(=O)c1ccc(COc2ccc3c(C)cc(=O)oc3c2)cc1 | 28.2% (active)
N#CC(=C1SC=CS1)c1nc(-c2ccccc2)cs1 | -2.79%
CCN(CC)C(=O)Oc1ccc(Br)cc1C(=O)Nc1ccc(F)c(Cl)c1 | -3.02%
COc1cccc2sc(N(CCCN(C)C)C(=O)C(c3ccccc3)c3ccccc3)nc12 | 19.5% (active)

Structure (SMILES) | activation
Cc1ccc(CCC(=O)Nc2ncc(Cc3cc(Cl)ccc3Cl)s2)o1 | 15.2% (active)
O=C1N/C(=C/c2cccn2-c2ccccc2)C(=O)N1c1cccc(Cl)c1 | 13.2% (active)
CCN(CC)S(=O)(=O)c1ccc(C)c(NC(=O)COc2ccc(Br)cc2Cl)c1 | 12.9% (active)
CCN1C[C@@H]2[C@@H]3C(=O)N(Cc4ccccc4)C(=O)[C@@H]3[C@](Cc3ccccc3)(C(=O)OC)N2C1=NC1CCCCC1 | 17% (active)
CCC(=O)c1cc2c(cc1NC(=O)c1cccs1)OCCO2 | 6.01%
Cc1cccc(NC(=O)Nc2cccc(Oc3c(F)c(F)c(F)c(F)c3F)c2)c1 | -1.61%
Cc1cc(C)cc(C(=O)OCC(=O)NCCNC(=O)COC(=O)c2cc(C)cc(C)c2)c1 | 0.95%
Brc1ccc(-c2csc(N/N=C/c3cccnc3)n2)cc1 | -2.16%
O=C(/C=C/c1c(Cl)cccc1Cl)NCc1ccccc1 | -0.28%
COc1cc(/C=C2\Oc3ccc(C#Cc4ccc(O)cc4)cc3C2=O)cc(OC)c1 | 17.7% (active)
COCCN(CCOC)S(=O)(=O)c1ccc(C(=O)Nc2nc3c(s2)CCc2ccccc2-3)cc1 | 0.54%
CC(=O)Nc1cc(-c2ccccc2F)cn2c(-c3cccc(C(F)(F)F)c3)cnc12 | 19% (active)
Clc1ccc(Nc2ncnc3c2nnn3Cc2ccccc2)cc1 | -0.43%
CCN1CCN(CCNC(=O)c2ccc(/C=C3/Sc4ccccc4N(Cc4cccc(C)c4)C3=O)cc2)CC1 | 9.47% (active)
O=C(Nc1sc2c(c1-c1nc3ccccc3[nH]1)CCCC2)C1CC1 | 6.22%
CC(=O)c1cccc(-c2cnc3c(NC=O)cc(-c4ccc(N(C)C)cc4)cn23)c1 | 17.7% (active)
COc1ccc(C(N)c2csc(NC(=O)Nc3cccc(C(F)(F)F)c3)n2)cc1 (configuration not stated) | 11.5% (active)
O=C(N/N=C/c1ccc(OC(=O)c2ccccc2Cl)cc1)c1ccc(O)cc1 | 10.9% (active)
CCOC(=O)c1c(-c2ccc(C)cc2C)csc1NC(=O)CSc1nnnn1C | -1.45%

Structure (SMILES) | activation
CSc1ccc(/C=N\NC(=O)COc2ccc(Cl)cc2Br)cc1 | 4.69%
Cc1ccc(Nc2nnc(SCc3ccccc3)s2)cc1 | 9.35% (active)
COc1ccc(C(=O)c2oc3ccc(Br)cc3c2NC(C)=O)cc1 | 1.93%
O=C(CCCCCN1C(=O)c2cccc3cccc(c23)C1=O)NCc1ccco1 | 6.44%
NC(N)=Nc1nc(-c2ccccc2)c2cc(Cl)ccc2n1 | 19.8% (active)
CSc1ccc(S(=O)(=O)NCc2ccc(Cl)cc2)cc1 | 1.19%
Cc1ccc(-c2csc(SCC(=O)Nc3cc(C)on3)n2)cc1 | 3.04%
CCOc1ccc(/C=C/C(=O)OCC(=O)c2ccccc2OC)cc1OC | 4.4%
CCOC(=O)c1c(-c2ccccc2)oc2cc(Br)c(O)c(C=O)c12 | 12.2% (active)
Cc1cccc(C)c1OC(=O)CSc1nnc(-c2ccccc2)o1 | 2.94%
O=C(CCCN1C(=O)/C(=C\c2ccco2)SC1=S)Nc1cccc2ccccc12 | -0.83%
COc1cccc(CNCCc2c[nH]c3ccccc23)c1OCc1ccccc1F | 32% (active)
CCc1ccc2c(c1)cc(CN(C(=S)Nc1ccccc1Cl)C1CC1)c1nnnn12 | 0.41%
Cc1ccc(-c2csc(NC(=O)Cn3[nH]c(=O)c4ccccc4c3=O)n2)cc1 | 2.98%
O=C(NC1CCCCCC1)c1cccnc1Sc1ccc(Cl)cc1 | 0.48%
S=C(NCCCc1cnc[nH]1)NCCCN(Cc1ccc(Cl)c(Cl)c1)c1ccc(Br)cn1 | 12.9% (active)
CCCCCCCCCCOC(=O)Cn1c(COc2ccc(C)cc2)[n+](C)c2ccccc21 | 29.9% (active)
Cc1ccc([C@H]2C[C@H](O)[C@@H](n3cc(COC(=O)c4ccccc4)nn3)CN2C(=O)C2CCCCC2)cc1 | 1.84%
COc1cccc(CNC(=O)c2nnn(CC(=O)Nc3cc(Cl)ccc3C)c2N)c1 | 2.75%
